# GLS inhibitor – inhibitors of human glutaminase (GLS) | GLS enzymatic activity, qHTS titration | O94925 | 410,000 compounds, 0.21% hits | Potency, µM (doses to about 45.5 µM), inactives show at the top dose activity change, negative = inhibition, usual class: inhibitors; note: % is set by controls: 0 for no effect and ±100 for the full control effect
# Target sequence (O94925 whole entry, looked up): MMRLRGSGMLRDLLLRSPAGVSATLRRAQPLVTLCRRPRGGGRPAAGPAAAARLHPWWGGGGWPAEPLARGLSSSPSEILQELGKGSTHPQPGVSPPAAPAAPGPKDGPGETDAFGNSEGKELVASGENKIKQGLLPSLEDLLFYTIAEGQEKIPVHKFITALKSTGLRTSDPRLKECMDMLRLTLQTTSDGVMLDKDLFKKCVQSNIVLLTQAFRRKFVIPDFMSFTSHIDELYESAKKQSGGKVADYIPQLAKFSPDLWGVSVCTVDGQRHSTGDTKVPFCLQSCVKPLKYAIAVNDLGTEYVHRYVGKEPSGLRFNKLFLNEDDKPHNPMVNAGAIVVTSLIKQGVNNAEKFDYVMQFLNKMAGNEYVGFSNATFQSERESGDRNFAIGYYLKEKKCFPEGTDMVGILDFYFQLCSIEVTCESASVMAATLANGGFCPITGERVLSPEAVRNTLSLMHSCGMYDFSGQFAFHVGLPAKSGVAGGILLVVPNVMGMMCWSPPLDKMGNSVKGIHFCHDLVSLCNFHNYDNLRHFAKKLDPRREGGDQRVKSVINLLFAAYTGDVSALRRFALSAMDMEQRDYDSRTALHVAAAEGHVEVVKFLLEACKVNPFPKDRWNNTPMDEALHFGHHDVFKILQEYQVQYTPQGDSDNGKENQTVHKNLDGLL
#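 Read-out is an Amplex red fluorescence increase coupled through glutamate oxidase and HRP, measured before and after 30 min room-temperature incubation. hKGA is in 45 mM KH2PO4 (pH 8.2) with 0.02% Tween-20; glutamine added as 1mM solution.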
# BAZ2B block – BAZ2B (human) inhibition. Q9UIF8. 360,000 compounds, 4.4% hits. Potency, µM (top dose mostly 114 µM), for the others: top-dose activity change, negative = inhibition, most hits filed as inhibitors. AlphaScreen BAZ2B-H3K14Ac peptide displacement; note: % is set by controls: 0 for no effect and ±100 for the full control effect; nearly all actives have a fitted effect of over 60% in size
#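 Multi-concentration screen (max 110 uM) measuring displacement of acetylated histone H3 peptide from BAZ2B by AlphaScreen, using 50 nM protein, 50 nM peptide and 10 ug/mL streptavidin donor plus Ni-chelate acceptor beads.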
# G9a block – G9a (human) methyltransferase inhibition; 350,000 compounds, 8.8% hits; Potency, µM (titrated, usually from 102 µM), for inactives: at the top dose activity, negative = inhibition, usual class: inhibitors; G9a H3K9 monomethylation, AlphaScreen, 2 h; Q96KQ7; note: % is set by controls: 0 for no effect and ±100 for the full control effect; nearly all actives have a fitted effect of over 75% in size
#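 AlphaScreen read-out: biotin-H3K9 peptide (500 nM) methylation by 20 nM enzyme with 20 uM SAM, 2 h at room temperature after 15 min compound preincubation; anti-monomethyl H3K9 antibody plus donor/acceptor beads, 10 min dark.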
# HP1b chromo inh – inhibitors of HP1-beta chromodomain binding to methylated histone tails | P83916 | AlphaScreen HP1-beta / biotin-H3K9me3 peptide binding | Potency, µM (titrated, usually from 114 µM), without a hit: at the highest dose activity change, negative = inhibition, most hits filed as inhibitors | 390,000 compounds, 0.56% hits | AID 540317; note: nearly all actives have a fitted effect of over 70% in size
#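 Compound inhibition of the preformed complex between 50 nM HP1-beta and 50 nM biotinylated H3K9me3 peptide was read by AlphaScreen. Buffer was PBS pH 7.4 with 0.01% Tween-20. Incubations ran 30 min at room temperature, with 10 ug/mL donor/acceptor beads.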
# JMJD2A Tudor – blocks the human JMJD2A Tudor domain. O75164. AlphaScreen JMJD2A-Tudor / H3K4me3 peptide binding. Potency, µM (top dose mostly 114 µM), inactives show top-dose activity change, negative = inhibition, usual class: inhibitors. 390,000 compounds, 4.4% hits. AID 504339; note: % is set by controls: 0 for no effect and ±100 for the full control effect; nearly all actives have a fitted effect of over 50% in size
# Active calls of the source: *; ? = inconclusive; nt = no result shown; [ ] = dose if it differs, or a comment. This is a sample that favours compounds with a hit; in the whole collection about 10% have one here. Calls come from the whole dose curve; as a rule, active = well fitted curve in the direction sought with a large enough effect; inconclusive = small, poorly fitted or top-dose-only effect, or another doubt; inactive = no such curve, though single readings can be large; an effect the other way counts as inactive or inconclusive. Potency is the fitted concentration of half-maximal effect.
SMILES,GLS inhibitor,BAZ2B block,G9a block,HP1b chromo inh,JMJD2A Tudor
C#CCOCCOCCOCCNc1nc(N2CCN(C(=O)CCCCCCCCCCNC(=O)[C@@H](CCSC)n3cc(CCO)nn3)CC2)nc(N2CCN(C(=O)CCCCCCCCCCNC(=O)[C@H]([C@@H](C)CC)n3cc(CCCCN=C(N)N)nn3)CC2)n1,-12%,50µM*,2%[2.33 µM],?,40µM*
COc1ccc(-c2ccc(CCC(=O)O)o2)cc1,4%,-30%,28µM*,-25%,79µM*
C=CCSc1nnc(-c2cc3c(C(F)(F)F)nn(C)c3s2)n1C,6%,1%,71µM*,46%,10%
O=C(Nc1cc(C(F)(F)F)ccc1N1CCOCC1)C1CCCO1 (stereo not given),7%,nt,nt,5%,-17%
COC(=O)c1sc2cccc(F)c2c1S(=O)(=O)N1CCN(c2ccc(F)cc2)CC1,7%,-32%,?,-5%,-30%
O=C(Nc1ccc2ccccc2c1)c1cccc2ccccc12,0%,nt,nt,20%[57 µM],-14%
CC1CCN(c2nc3ccc(C(=O)N4CCN(Cc5ccc6c(c5)OCO6)CC4)cc3s2)CC1,-3%,?,28µM*,15%,?
COc1ccc(C2/C(=C(\O)c3ccc4c(c3)OCCO4)C(=O)C(=O)N2Cc2ccco2)c(OC)c1 (stereo not given),30%,?,?,-7%,?
CC1(C)Oc2ccc3ccc(=O)oc3c2/C(=C/N)C1=O,15%,-37%,-36%,-2%,-27%
O=C(NCCc1ccccc1)C1Cc2c(-c3ccc(Cl)cc3)ccnc2O1 (stereo not given),2%,nt,nt,nt,nt
CSc1ccc(C(=O)C2CCCN(C(=O)Cc3nonc3C)C2)cc1 (stereo not given),4%,-14%,-2%,34%,-14%
CC(C)(C)c1csc(NC(=O)CCS(=O)(=O)c2ccc(F)cc2)n1,0%,nt,nt,nt,nt
COc1ccc(OCC(O)Cn2cnc(-c3ccc(Br)cc3)c2)cc1 (stereo not given),7%,-38%,18µM*,-8%,-24%
COc1cc(C(=O)Oc2cccc(C(=S)N3CCOCC3)c2)cc(OC)c1OC,10%,?,22µM*,-14%,-28%
CC[C@]1(c2ccccc2)C(=O)N(C(=O)OC)N1C(=O)OC,33%,1%,nt,38%,-19%
CN(C)c1ccc(C(=C2C=CC(=[N+](C)C)C=C2)c2ccc(N(C)C)cc2)cc1,2%,nt,?,nt,nt
O=C(O)CC(CC(=O)Nc1nncs1)c1ccccc1 (stereo not given),9%,-7%,-3%[12.7 µM],13%,-8%
Cc1ccc(/C=N/n2cnnc2)s1,nt,3%,22%,17%,17%
O=C(COc1ccc(Br)cc1)NCCCn1ccnc1,-8%,56µM*,13%,43%,2%
COc1cc(OC)cc(OC(=O)c2cccc(S(=O)(=O)N3CCN(C)CC3)c2)c1,0%,-8%,?,4%,-23%
CN(c1ccccc1)c1ncnc2c1cnn2C,6%,2%,0%[59 µM],28%,-22%
CCc1ccc(NC(=O)CSc2nc(NS(=O)(=O)c3ccccc3)cc(=O)[nH]2)cc1,-15%,50µM*,?,41%,-14%
COC(=O)CS(=O)(=O)c1nnc([C@H](Cc2ccccc2)NC(=O)OC(C)(C)C)o1,9%,7%,?,4%,79µM*
CCC(=O)Nc1nc2ccccc2n1CCN(CC)CC,9%,?,20µM*,-6%,8.9µM*
CCOC(=O)c1ccc(NS(=O)(=O)c2ccc3c(c2)NC(=O)CCS3)cc1,-8%,-15%,-1%,29%,-15%
SMILES,GLS inhibitor,BAZ2B block,G9a block,HP1b chromo inh,JMJD2A Tudor
CC(C)[C@@]1(c2ccc(Cl)cc2)ON(c2ccccc2C(F)(F)F)C1=O,nt,82%,3%[0.501 µM],nt,nt
CCN(Cc1ccccc1)S(=O)(=O)c1ccc(C(=O)N(CCCN(C)C)c2nc3c(C)c(C)ccc3s2)cc1,6%,10µM*,35µM*,-11%,?
O=C(/C=C/[C@H]1O[C@@H](n2ccc(=O)[nH]c2=O)[C@H](O)[C@@H]1O)NCCCc1ccccc1,-7%,nt,nt,nt,nt
O=C(Cc1cccs1)N=Nc1c(O)[nH]c2ccc(Br)cc12,3%,?,?,-10%,?
CCC1CCCCN1S(=O)(=O)c1ccc([N+](=O)[O-])cc1 (stereo not given),-1%,?,71µM*,-1%,-36%
CCCCC(Br)C(=O)Nc1ccc(S(=O)(=O)Nc2cc(C)nc(C)n2)cc1 (stereo not given),-28%,-23%,50µM*,14%[57 µM],-6%
CCC1(c2ccccc2)NC(=S)N(c2cccc(C)c2C)N1 (stereo not given),-22%,-24%,32µM*,34%,-2%
N#Cc1c(-c2ccccc2)cc(-c2ccccc2)nc1SCC(=O)NCC(=O)O,?,-15%,45µM*,-10%,-12%
COc1ccccc1/C=N/Nc1nncc2ccccc12,0%,-33%,?,-30%,?
Cc1ccc(S(=O)(=O)c2ccc([N+](=O)[O-])cn2)cc1,-11%,?,40µM*,6%[57 µM],-29%
CC1(C)CC(=O)C(C(C2=C(O)CC(C)(C)CC2=O)c2ccc([N+](=O)[O-])cc2)C(=O)C1 (stereo not given),23%,-16%,32µM*,46%,-10%
Cc1ccc(S(=O)(=O)N2CC=C(C(=O)NCc3ccccc3)CC2)cc1,2%,0%,40µM*,43%,-4%
COc1ccc(CN(CCN(C)C)Cc2ccccc2)c(OC)c1,-12%,79µM*,8.9µM*,-39%,2.5µM*
CC(C)COC(=O)CNc1n[nH]c(=S)[nH]c1=O,22%,4%,-8%[12.7 µM],-2%,50µM*
CCC(=O)NC(=S)Nc1ccc(S(=O)(=O)N2CCN(C)CC2)cc1,10%,6%,12%[59 µM],14%,-31%
CCn1c(-c2ccc3ncccc3c2)n[nH]c1=S,nt,3%,10µM*,29%,5µM*
O=C(Oc1cccc(Oc2ccccc2)c1)N1CCOCC1,18%,11%,-3%,39%,9%
CC[C@H](C)[C@H]1CNC(=S)N1CC1CCN(CCC(C)C)CC1,2%,nt,nt,nt,nt
O=C1C(=O)N(Cc2ccncc2)C(c2ccccc2F)/C1=C(\O)c1ccc2c(c1)OCCO2 (stereo not given),-2%,-28%,40µM*,26%,-23%
CC1CCCC(C)N1CC(C)(C)NS(=O)(=O)c1ccc(Cl)cc1 (stereo not given),nt,50µM*,?,21%,24%
Oc1ccc(Br)cc1/C=N/n1c(COc2ccccc2)n[nH]c1=S,14%,-9%,28µM*,?,?
COc1ccc(/C=N/NC(=O)c2ccoc2C)cc1CN1CCN(c2ccc(F)cc2)CC1,14%,79µM*,?,?,?
O=C1CC2(CCCCC2)CC(=O)N1CCc1ccccc1,-3%,nt,nt,30%[57 µM],24%
COCCOC(=O)c1nccnc1C(=O)Nc1ccc(S(=O)(=O)N2CCOCC2)cc1,4%,-3%,1%,44%,-7%
O=C(CN1C(=O)C2CCCCC2C1=O)Nc1ccccc1N1CCCC1 (stereo not given),26%,-1%,?,24%,-20%
Cc1noc(C)c1S(=O)(=O)Nc1ccc(C#N)cc1,-1%,-3%,9%,44%,1%

# Screening results (PubChem)
